From PubChem BioAssay (EPA / NIEHS)
Activity calls are given as the source filed them. The calls were made as follows: active = hit-call score of the fitted dose curve at least 0.9, where 1 is the maximum; inactive = score below 0.9.

Legend:
[1] = read-out: Monocyte Chemoattractant Protein-1 (MCP1), CCL2 (gene 6347); experiment: BSK_SAg_MCP1: BioMAP Diversity Plus: SAg Assay for Monocyte Chemoattractant Protein-1 (MCP1) Biomarker Activity (AID 2283090); settings: primary human HUVEC with PBMC; actives raise or lower the signal
Method in brief: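 MCP-1 levels in the endothelial–PBMC SAg co-culture were quantified by ELISA at 24 h post-dosing; both increases and decreases versus DMSO scored. Cytotoxicity monitored by SRB total protein in parallel cultures.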

[2] = read-out: E-selectin (Homo sapiens) (UniProt P16581); experiment: BSK_SAg_Eselectin: BioMAP Diversity Plus: SAg Assay for Eselectin Biomarker Activity (AID 2283091); settings: primary human HUVEC with PBMC; actives raise or lower the signal
Method in brief: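 E-selectin ELISA readout at 24 h post-dosing in human umbilical vein endothelial cell/PBMC co-culture; gain or loss of signal fitted relative to DMSO baseline.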

[3] = read-out: Monokine induced gamma interferon (MIG), CXCL9 (gene 4283); experiment: BSK_SAg_MIG: BioMAP Diversity Plus: SAg Assay for Monokine induced gamma interferon (MIG) Biomarker Activity (AID 2283092); settings: primary human HUVEC with PBMC; actives raise or lower the signal
Method in brief: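 Endothelial cells and PBMC were co-cultured, exposed to test chemicals, and sampled 24 h later. MIG was measured by ELISA, and responses were fitted in both directions relative to DMSO.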

[4] = BSK_SAg_PBMCCytotoxicity: PBMC Cytotoxicity Assessment in the BioMAP Diversity Plus: SAg Assay (AID 2283093); settings: primary human HUVEC with PBMC;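 also: PBMC viability measured as Alamar Blue reduction fluorescence at 546/580 nm; fitted both ways against DMSO so a hit may be loss or gain of signal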;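 as to AC50: PBMC superantigen activated with SEB plus TSST-1 one hour after compound addition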
Method in brief: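 Compound added to 75,000 PBMC/well for 1 h; SEB and TSST-1 then added at 20 ng/mL final each; 90 h incubation; Alamar Blue 6 h; read 546/580 nm ex/em. Activity fitted bidirectionally relative to DMSO baseline.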

[5] = read-out: Interleukin-8 (IL8), CXCL8 (gene 3576); experiment: BSK_SAg_IL8: BioMAP Diversity Plus: SAg Assay for Interleukin-8 (IL8) Biomarker Activity (AID 2283094); settings: primary human HUVEC with PBMC; actives raise or lower the signal
Method in brief: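 In this co-culture of human umbilical vein endothelium with peripheral blood mononuclear cells, IL-8 is assayed by ELISA at 24 h. DMSO serves as baseline for bidirectional curve fitting.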

[6] = BSK_SAg_Proliferation: Cell Proliferation Assessment in the BioMAP Diversity Plus: SAg Assay (AID 2283095); settings: primary human HUVEC with PBMC;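 also: relative cell number as total protein by SRB absorbance in sub-confluent culture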
Method in brief: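 Readout is SRB-stained protein (560 nm) in a primary human HUVEC and PBMC co-culture; sub-confluent cultures are read at 96 h. Activity is fitted bidirectionally using DMSO as baseline.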

[7] = BSK_SAg_SRB: Viability Assessment in the BioMAP Diversity Plus: SAg Assay (AID 2283096); settings: primary human HUVEC with PBMC;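 also: cells read one day after compound addition; hits may be either gain or loss of signal compared with DMSO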
Method in brief: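 Total protein by sulforhodamine B staining, 24 h after dosing, in HUVEC–PBMC co-culture; DMSO-referenced bidirectional fitting.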

Measured: AC50

Sequence of E-selectin (Homo sapiens) (P16581 whole entry, looked up): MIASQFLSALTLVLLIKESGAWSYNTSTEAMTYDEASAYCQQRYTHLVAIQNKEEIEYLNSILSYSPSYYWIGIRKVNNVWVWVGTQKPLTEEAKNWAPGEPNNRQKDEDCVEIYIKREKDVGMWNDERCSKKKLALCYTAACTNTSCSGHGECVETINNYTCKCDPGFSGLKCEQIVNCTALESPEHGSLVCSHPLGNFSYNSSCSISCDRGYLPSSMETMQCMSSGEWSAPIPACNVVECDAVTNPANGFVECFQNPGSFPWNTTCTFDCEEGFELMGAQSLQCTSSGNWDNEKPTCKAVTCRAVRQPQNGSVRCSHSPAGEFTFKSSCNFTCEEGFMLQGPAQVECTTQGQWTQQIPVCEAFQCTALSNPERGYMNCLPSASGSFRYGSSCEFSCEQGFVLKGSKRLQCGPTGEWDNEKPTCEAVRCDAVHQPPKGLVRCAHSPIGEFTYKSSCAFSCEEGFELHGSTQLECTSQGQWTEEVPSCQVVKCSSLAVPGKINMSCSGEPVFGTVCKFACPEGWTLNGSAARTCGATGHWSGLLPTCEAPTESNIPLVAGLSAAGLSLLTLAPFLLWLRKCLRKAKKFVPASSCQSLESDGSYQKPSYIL

O=C(O)c1cccc(C(=O)O)c1
inactive: all assays above

c1ccc2c(c1)-c1cccc3c1c-2cc1ccccc13
active: [2] 0.566 µM
inactive: all other assays above

S=P(N1CC1)(N1CC1)N1CC1
active: [6] 4.15 µM
inactive: all other assays above

CCCCC(CC)C(=O)OCCOCCOCCOC(=O)C(CC)CCCC (configuration not stated)
active: [6] 24.7 µM
inactive: all other assays above

Cc1ncc([C@@H](CCCCCCc2ccc3c(n2)NCCC3)CC(=O)O)cn1
inactive: all assays above

CCCCCCCCCCCCCCO
active: [1] 34.2 µM | [2] 36.3 µM | [3] 39.4 µM | [4] 30.3 µM | [5] 31.8 µM | [6] 27.7 µM | [7] 32.4 µM

CCc1ccc(O)c(C(C)(C)C)c1
inactive: [3] | [5]
active: [1] 20 µM | [2] 29.6 µM | [4] 34.7 µM | [6] 33 µM | [7] 35.8 µM

FC(F)(F)COC(OCC(F)(F)F)OCC(F)(F)F
inactive: all assays above

c1ccc2cc3ccccc3cc2c1
inactive: all assays above

CCc1cccc(CC)c1N
inactive: all assays above

C[C@]12C=CC(=O)C=C1CC[C@H]1[C@@H]3C[C@@H](O)[C@](O)(C(=O)CO)[C@@]3(C)C[C@H](O)[C@@]12F
active: [1] 5.08 µM | [2] 3.66 µM
inactive: all other assays above

C[Si](C)(C)C(F)(F)C(F)(F)C(F)(F)F
inactive: all assays above

O=S(=O)(O)c1ccc(N=Nc2c(O)ccc3cc(S(=O)(=O)O)ccc23)cc1
inactive: all assays above

CCCCCCOC(=O)CC(CC(=O)OCCCCCC)(OC(=O)CCC)C(=O)OCCCCCC
active: [4] 4.11 µM | [6] 9.76 µM
inactive: all other assays above

OC[C@H]1O[C@@H]2O[C@H]3[C@H](O)[C@@H](O)[C@@H](O[C@H]4[C@H](O)[C@@H](O)[C@@H](O[C@H]5[C@H](O)[C@@H](O)[C@@H](O[C@H]6[C@H](O)[C@@H](O)[C@@H](O[C@H]7[C@H](O)[C@@H](O)[C@@H](O[C@H]1[C@H](O)[C@H]2O)O[C@@H]7CO)O[C@@H]6CO)O[C@@H]5CO)O[C@@H]4CO)O[C@@H]3CO
inactive: all assays above

O=C(NO)C1(NS(=O)(=O)c2ccc(Oc3ccc(F)cc3)cc2)CCOCC1
inactive: all assays above

O=c1[nH]cnc2c1ncn2[C@H]1CC[C@@H](CO)O1
inactive: all assays above

CCCCCOC(C)=O
active: [4] 30.3 µM | [6] 15.1 µM
inactive: all other assays above

CC[C@H](C)C(=O)O[C@H]1C[C@H](O)C=C2C=C[C@H](C)[C@H](CC[C@@H](O)C[C@@H](O)CC(=O)O)[C@H]21
active: [1] 14.6 µM | [2] 7.03 µM | [5] 11.9 µM
inactive: all other assays above

Cn1cc[nH]c1=S
inactive: all assays above

FC(F)(F)C(F)(F)C(F)(F)C(F)(F)C(F)(F)C(F)(F)I
inactive: all assays above

CCCCCCCCCC
inactive: all assays above

CCn1nc(C)c2c1C(=O)NCC(c1ccc(O)cc1)=N2
active: [1] 4.49 µM | [2] 0.435 µM | [6] 20 µM
inactive: all other assays above

C=CN1CCCC1=O
inactive: all assays above

FC(F)=C(F)C(F)(F)C(F)(F)C(F)(F)C(F)(F)C(F)(F)C(F)(F)F
inactive: all assays above

OCC(CO)(CO)CO
inactive: all assays above

CC1(C)C(=O)N(Cl)C(=O)N1Cl
inactive: all assays above

COCc1nnc(-c2ccc[n+]([O-])c2)n1-c1c(Cl)c(Cl)cc2[nH]c(=O)c(=O)[nH]c12
inactive: all assays above

COc1cc2c(c(OC)c1OC)-c1ccc(OC)c(=O)cc1[C@@H](NC(C)=O)CC2
active: [6] 0.34 µM | [7] 0.204 µM
inactive: all other assays above

CC(C)c1nnc2ccc(-c3ocnc3-c3cc(F)ccc3F)cn12
active: [1] 3.97 µM | [2] 10.6 µM | [4] 0.882 µM | [5] 1.27 µM | [6] 12.8 µM
inactive: [3] | [7]

O=C(O)[C@H](O)[C@@H](O)C(=O)O
inactive: all assays above

CC(C)C(=O)Nc1ccc([N+](=O)[O-])c(C(F)(F)F)c1
inactive: all assays above

OC(CCl)CCl
inactive: all assays above

CCCCCCCCCCCCCCCCOS(=O)(=O)O
inactive: all assays above

Cc1ccc(S(=O)(=O)NC(=O)NN2CCCCCC2)cc1
inactive: all assays above

Cc1nccn1-c1ccc(Sc2cccc(C3(C(N)=O)CCOCC3)c2)cc1
inactive: [3] | [4] | [7]
active: [1] 6.58 µM | [2] 8.95 µM | [5] 5.42 µM | [6] 5.48 µM

CCOc1ccc2[nH]cc(C(=O)NCc3ccccc3)c(=O)c2n1
inactive: all assays above

OCCNCCO
inactive: all assays above

OC[C@H]1O[C@@](CO)(O[C@H]2O[C@H](CO)[C@@H](O)[C@H](O)[C@H]2O)[C@@H](O)[C@@H]1O
inactive: all assays above

CCCCCCCCN(C)C
inactive: all assays above

O=C1CN(N=Cc2ccc([N+](=O)[O-])o2)C(=O)N1
active: [2] 9.33 µM | [6] 9.07 µM
inactive: all other assays above
